Measurements published in PubChem BioAssay (EPA / NIEHS).
Values joined by “and” are separate entries in the source; they are usually repeats but may differ in a detail not shown here. Equal entries are not always repeated. Results filed as inconclusive are left out. Active and inactive are the calls of the source. Rule for the calls: active = hit-call score of the fitted dose curve at least 0.9, where 1 is the maximum; inconclusive = response in the unintended direction; inactive = score below 0.9.

How the values were obtained:
[1] = target: human AKT serine/threonine Kinase 1 (AKT1), AKT1 (gene 207) (UniProt P31749); assay: NVS_ENZ_hAKT1: NovaScreen (NVS) Enzymatic Assay for human AKT serine/threonine Kinase 1 (AKT1) (AID 2283138)
Sequence of human AKT serine/threonine Kinase 1 (AKT1), AKT1 (gene 207) (P31749 whole entry, looked up): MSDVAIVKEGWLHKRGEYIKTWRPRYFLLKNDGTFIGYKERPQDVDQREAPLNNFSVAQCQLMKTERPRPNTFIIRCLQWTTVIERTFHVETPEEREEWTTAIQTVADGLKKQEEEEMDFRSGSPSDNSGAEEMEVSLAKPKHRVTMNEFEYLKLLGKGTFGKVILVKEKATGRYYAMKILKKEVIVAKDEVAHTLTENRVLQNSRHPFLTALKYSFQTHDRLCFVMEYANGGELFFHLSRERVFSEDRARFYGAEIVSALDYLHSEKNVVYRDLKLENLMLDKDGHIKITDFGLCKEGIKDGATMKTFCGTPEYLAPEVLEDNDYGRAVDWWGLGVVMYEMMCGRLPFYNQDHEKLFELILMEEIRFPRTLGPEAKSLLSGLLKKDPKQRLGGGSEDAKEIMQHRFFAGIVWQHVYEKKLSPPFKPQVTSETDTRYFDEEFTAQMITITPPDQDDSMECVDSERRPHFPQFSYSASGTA
In short: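 Recombinant AKT1, specific substrate, cell-free; 1 h; fluorescence intensity/electrophoretic mobility shift. Duplicate single-point 25 uM, then singleton CRC max 50 uM. DMSO = negative control/baseline; signal loss = inhibition.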

[2] = target: human Beta-secretase (BACE), BACE1 (gene 23621) (UniProt P56817); assay: NVS_ENZ_hBACE: NovaScreen (NVS) Enzymatic Assay for human Beta-secretase (BACE) (AID 2283140);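 note: hits are inhibitors that reduce fluorescent substrate signal versus DMSO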
Sequence of human Beta-secretase (BACE), BACE1 (gene 23621) (P56817 whole entry, looked up): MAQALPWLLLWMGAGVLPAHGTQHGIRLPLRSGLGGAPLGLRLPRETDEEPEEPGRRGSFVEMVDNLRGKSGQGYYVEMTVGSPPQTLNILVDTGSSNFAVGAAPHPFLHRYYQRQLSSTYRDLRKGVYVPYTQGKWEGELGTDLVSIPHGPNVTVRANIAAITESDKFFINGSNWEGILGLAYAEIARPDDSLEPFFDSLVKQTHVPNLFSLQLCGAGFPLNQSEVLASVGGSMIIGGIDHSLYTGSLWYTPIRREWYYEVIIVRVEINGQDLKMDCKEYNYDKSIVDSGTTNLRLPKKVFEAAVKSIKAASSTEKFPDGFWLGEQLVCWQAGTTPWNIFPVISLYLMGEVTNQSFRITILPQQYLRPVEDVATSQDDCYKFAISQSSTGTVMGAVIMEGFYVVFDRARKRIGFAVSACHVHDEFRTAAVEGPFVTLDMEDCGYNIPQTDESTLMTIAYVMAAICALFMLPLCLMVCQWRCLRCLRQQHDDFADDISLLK
In short: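 Compounds were first tested in duplicate at 25 uM, then actives in concentration series, against recombinant BACE1 from SF9 cells. Enzyme activity was measured by fluorescence intensity 1 hour after dosing, with DMSO as negative control.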

[3] = target: human Aurora Kinase A - serine/threonine-protein Kinase 6 (AurA), AURKA (gene 6790) (UniProt O14965); assay: NVS_ENZ_hAurA: NovaScreen (NVS) Enzymatic Assay for human Aurora Kinase A - serine/threonine-protein Kinase 6 (AurA) (AID 2283142)
Sequence of human Aurora Kinase A - serine/threonine-protein Kinase 6 (AurA), AURKA (gene 6790) (O14965 whole entry, looked up): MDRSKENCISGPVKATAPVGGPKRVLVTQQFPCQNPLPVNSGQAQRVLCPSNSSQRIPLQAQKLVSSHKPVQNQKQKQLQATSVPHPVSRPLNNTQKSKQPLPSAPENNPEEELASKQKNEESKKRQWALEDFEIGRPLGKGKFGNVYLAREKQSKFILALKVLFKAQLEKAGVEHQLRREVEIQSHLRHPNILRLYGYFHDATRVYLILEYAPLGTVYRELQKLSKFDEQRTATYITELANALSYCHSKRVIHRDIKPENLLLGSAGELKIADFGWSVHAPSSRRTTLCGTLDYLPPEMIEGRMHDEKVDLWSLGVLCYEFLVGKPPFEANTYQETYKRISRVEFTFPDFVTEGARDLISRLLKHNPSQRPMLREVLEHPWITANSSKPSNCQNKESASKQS
In short: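 Cell-free enzymatic assay with human Aurora A, 1 hour after dosing. Fluorescent substrate turnover detected after electrophoretic mobility shift separation of substrate and product. Screened at 25 uM, actives retested in concentration-response up to 50 uM.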

[4] = target: human Casein Kinase 2- alpha 2 beta 2 (CK2a2b2), CSNK2A1 (gene 1457) (UniProt P68400); assay: NVS_ENZ_hCK2a2b2: NovaScreen (NVS) Enzymatic Assay for human Casein Kinase 2- alpha 2 beta 2 (CK2a2b2) (AID 2283147)
Sequence of human Casein Kinase 2- alpha 2 beta 2 (CK2a2b2), CSNK2A1 (gene 1457) (P68400 whole entry, looked up): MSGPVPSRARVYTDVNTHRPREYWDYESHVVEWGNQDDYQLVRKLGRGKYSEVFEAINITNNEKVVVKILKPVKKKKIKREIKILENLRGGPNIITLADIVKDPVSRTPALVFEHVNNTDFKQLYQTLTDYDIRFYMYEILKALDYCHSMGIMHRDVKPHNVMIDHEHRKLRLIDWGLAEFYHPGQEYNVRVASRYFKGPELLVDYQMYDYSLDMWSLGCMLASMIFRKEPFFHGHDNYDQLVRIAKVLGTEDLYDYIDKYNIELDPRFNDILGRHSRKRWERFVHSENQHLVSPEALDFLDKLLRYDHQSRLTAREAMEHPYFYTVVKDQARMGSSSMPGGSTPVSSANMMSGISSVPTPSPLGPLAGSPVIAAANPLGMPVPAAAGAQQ
In short: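 Cell-free recombinant CK2 α2β2 holoenzyme with a fluorescent peptide substrate; product separated by electrophoretic mobility shift and read 1 h after dosing. Single-point screen at 25 uM in duplicate; actives were followed with concentration-response up to 50 uM versus DMSO.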

[5] = target: human Casein Kinase 1-delta (CK1D), CSNK1D (gene 1453) (UniProt P48730); assay: NVS_ENZ_hCK1D: NovaScreen (NVS) Enzymatic Assay for human Casein Kinase 1-delta (CK1D) (AID 2283148)
Sequence of human Casein Kinase 1-delta (CK1D), CSNK1D (gene 1453) (P48730 whole entry, looked up): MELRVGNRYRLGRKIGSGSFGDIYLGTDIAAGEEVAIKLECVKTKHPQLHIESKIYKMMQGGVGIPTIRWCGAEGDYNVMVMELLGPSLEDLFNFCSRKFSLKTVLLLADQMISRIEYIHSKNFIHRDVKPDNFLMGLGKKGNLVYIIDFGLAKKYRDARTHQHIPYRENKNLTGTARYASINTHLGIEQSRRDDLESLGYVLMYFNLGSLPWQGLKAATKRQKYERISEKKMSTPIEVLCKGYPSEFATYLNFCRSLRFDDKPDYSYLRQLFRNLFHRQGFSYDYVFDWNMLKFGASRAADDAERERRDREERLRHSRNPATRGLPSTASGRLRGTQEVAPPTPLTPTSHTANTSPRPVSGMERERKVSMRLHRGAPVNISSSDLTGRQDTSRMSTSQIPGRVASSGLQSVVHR
In short: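 Recombinant human CK1-delta, cell-free; fluorescent substrate with electrophoretic mobility-shift separation of product, read 1 h after dosing. Single 25 uM duplicate screen, then concentration-response up to 50 uM; loss of signal vs DMSO.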

[6] = target: human Ephrin type-A Receptor 2 (EphA2), EPHA2 (gene 1969) (UniProt P29317); assay: NVS_ENZ_hEphA2: NovaScreen (NVS) Enzymatic Assay for human Ephrin type-A Receptor 2 (EphA2) (AID 2283155)
Sequence of human Ephrin type-A Receptor 2 (EphA2), EPHA2 (gene 1969) (P29317 whole entry, looked up): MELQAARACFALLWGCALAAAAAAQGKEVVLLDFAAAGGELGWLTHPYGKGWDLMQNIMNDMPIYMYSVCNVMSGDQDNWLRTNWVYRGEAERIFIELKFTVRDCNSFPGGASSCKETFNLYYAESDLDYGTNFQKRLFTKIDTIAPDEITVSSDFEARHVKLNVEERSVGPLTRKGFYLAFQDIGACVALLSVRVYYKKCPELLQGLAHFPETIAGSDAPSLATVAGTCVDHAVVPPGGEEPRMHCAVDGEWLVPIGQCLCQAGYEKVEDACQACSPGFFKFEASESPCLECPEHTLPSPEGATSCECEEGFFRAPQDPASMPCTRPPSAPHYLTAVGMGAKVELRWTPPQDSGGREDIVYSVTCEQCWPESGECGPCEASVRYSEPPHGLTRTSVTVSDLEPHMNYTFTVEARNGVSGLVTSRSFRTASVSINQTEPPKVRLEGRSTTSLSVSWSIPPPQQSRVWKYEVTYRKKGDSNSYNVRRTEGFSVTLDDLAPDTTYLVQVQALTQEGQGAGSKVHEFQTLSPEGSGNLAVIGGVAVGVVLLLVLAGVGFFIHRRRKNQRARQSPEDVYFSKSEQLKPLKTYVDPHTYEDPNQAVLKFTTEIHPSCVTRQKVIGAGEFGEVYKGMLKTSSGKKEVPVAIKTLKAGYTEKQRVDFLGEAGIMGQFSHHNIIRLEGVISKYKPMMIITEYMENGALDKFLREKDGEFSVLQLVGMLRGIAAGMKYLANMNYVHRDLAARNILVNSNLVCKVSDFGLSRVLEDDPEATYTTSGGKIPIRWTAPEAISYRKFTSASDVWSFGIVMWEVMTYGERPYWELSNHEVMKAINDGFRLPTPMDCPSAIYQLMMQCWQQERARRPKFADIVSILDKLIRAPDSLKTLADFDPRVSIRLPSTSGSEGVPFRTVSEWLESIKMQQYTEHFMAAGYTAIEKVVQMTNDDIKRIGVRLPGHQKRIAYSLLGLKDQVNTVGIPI
In short: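 Cell-free recombinant EphA2 kinase with specific substrate, 1 h, fluorescence with electrophoretic mobility-shift separation of substrate and product. Primary screen at 25 uM in duplicate; hits retested in singleton concentration-response up to 50 uM, referenced to DMSO.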

[7] = target: human Ephrin type-B Receptor 1 (EphB1), EPHB1 (gene 2047) (UniProt P54762); assay: NVS_ENZ_hEphB1: NovaScreen (NVS) Enzymatic Assay for human Ephrin type-B Receptor 1 (EphB1) (AID 2283154)
Sequence of human Ephrin type-B Receptor 1 (EphB1), EPHB1 (gene 2047) (P54762 whole entry, looked up): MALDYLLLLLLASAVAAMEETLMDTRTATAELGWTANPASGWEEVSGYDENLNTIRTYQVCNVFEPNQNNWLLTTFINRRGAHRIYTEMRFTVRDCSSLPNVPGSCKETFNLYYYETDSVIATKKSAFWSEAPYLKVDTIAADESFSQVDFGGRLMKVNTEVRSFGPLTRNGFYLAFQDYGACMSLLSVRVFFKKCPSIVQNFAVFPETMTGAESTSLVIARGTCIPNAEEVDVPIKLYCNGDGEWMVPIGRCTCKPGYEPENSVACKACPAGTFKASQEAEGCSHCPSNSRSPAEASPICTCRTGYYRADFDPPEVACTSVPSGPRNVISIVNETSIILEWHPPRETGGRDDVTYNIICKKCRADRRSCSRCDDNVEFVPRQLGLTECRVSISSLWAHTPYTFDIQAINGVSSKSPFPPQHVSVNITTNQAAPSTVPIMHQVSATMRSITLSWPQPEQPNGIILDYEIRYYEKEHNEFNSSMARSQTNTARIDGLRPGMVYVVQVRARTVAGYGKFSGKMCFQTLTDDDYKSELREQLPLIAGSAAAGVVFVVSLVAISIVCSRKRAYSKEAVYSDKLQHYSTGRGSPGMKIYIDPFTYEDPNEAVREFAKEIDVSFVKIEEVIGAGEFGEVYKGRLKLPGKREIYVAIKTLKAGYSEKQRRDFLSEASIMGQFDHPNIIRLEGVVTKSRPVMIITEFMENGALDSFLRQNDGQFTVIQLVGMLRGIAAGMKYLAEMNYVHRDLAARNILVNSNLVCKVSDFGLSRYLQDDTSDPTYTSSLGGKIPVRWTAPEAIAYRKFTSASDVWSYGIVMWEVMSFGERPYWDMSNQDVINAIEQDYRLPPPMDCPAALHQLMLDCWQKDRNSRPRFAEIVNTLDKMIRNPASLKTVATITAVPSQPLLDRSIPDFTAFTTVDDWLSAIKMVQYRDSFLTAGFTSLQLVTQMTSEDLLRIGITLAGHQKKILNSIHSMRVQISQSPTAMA
In short: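 Cell-free kinase assay with recombinant enzyme, fluorescent substrate and electrophoretic mobility-shift separation of substrate and product; read 1 h after dosing. Single-concentration duplicate screen at 25 uM; loss of signal versus DMSO baseline.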

[8] = target: human Acid Phosphatase 1 (ACP1), ACP1 (gene 52) (UniProt P24666); assay: NVS_ENZ_hACP1: NovaScreen (NVS) Enzymatic Assay for human Acid Phosphatase 1 (ACP1) (AID 2283136)
In short: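 Recombinant enzyme expressed in Sf9 cells, tested cell-free; activity read by fluorescence with electrophoretic mobility shift separation of substrate and product, 1.5 h after dosing. Primary screen in duplicate at 25 uM, actives then run in concentration series; loss of signal versus DMSO.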

CDK2 (gene 1017) = CDK2 (gene 1017) (UniProt P24941); assay: NVS_ENZ_hCDK2: NovaScreen (NVS) Enzymatic Assay for human Cyclin-Cependent Kinase 2 (CDK2) (AID 2283144)
In short: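 Cell-free recombinant human CDK2 with fluorescent substrate, product separated by electrophoretic mobility shift; 1 hr read. Primary screen at 25 uM in duplicate, actives retested in concentration-response up to 50 uM; loss of signal versus DMSO.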

[9] = target: human Dual Specificity Protein Phosphatase 3 (DUSP3), DUSP3 (gene 1845) (UniProt P51452); assay: NVS_ENZ_hDUSP3: NovaScreen (NVS) Enzymatic Assay for human Dual Specificity Protein Phosphatase 3 (DUSP3) (AID 2283152);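 note: phosphatase activity of recombinant human DUSP3 on a fluorogenic substrate without cells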
Sequence of human Dual Specificity Protein Phosphatase 3 (DUSP3), DUSP3 (gene 1845) (P51452 whole entry, looked up): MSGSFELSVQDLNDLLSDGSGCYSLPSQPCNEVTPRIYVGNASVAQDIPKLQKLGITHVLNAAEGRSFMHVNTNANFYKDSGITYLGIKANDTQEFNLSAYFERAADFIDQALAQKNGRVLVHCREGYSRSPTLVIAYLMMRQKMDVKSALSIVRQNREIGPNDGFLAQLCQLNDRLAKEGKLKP
In short: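 Cell-free assay with recombinant human DUSP3 and fluorogenic substrate, read by fluorescence intensity. Primary screen ran duplicate at 25 uM; actives followed up in concentration series; loss of signal versus DMSO scored.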

[10] = target: human Acetylcholinesterase (AChE), ACHE (gene 43) (UniProt P22303); assay: NVS_ENZ_hAChE: NovaScreen (NVS) Enzymatic Assay for human Acetylcholinesterase (AChE) (AID 2283129)
In short: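 Cell-free colorimetric enzyme-activity assay; compounds read 0.33 hour after dosing, loss of signal vs DMSO baseline. Primary screen in duplicate at 25 uM single concentration, with active compounds retested in concentration series.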

[11] = target: human Elastase, ELANE (gene 1991) (UniProt P08246); assay: NVS_ENZ_hElastase: NovaScreen (NVS) Enzymatic Assay for human Elastase (AID 2283153)
Sequence of human Elastase, ELANE (gene 1991) (P08246 whole entry, looked up): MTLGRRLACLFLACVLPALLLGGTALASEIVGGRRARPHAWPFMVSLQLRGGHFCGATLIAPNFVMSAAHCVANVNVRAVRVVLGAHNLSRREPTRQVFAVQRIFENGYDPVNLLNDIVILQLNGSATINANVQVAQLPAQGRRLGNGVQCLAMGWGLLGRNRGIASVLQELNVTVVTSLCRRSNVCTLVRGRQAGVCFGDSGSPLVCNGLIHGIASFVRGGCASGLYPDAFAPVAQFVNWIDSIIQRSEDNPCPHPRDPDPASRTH
In short: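 Cell-free elastase from human neutrophils, 1.5 h after dosing, activity read by absorbance. Primary screen in duplicate at 25 uM; hits (e.g., 30% inhibition) rerun in singleton concentration-response up to 50 uM, fitted versus DMSO.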

[12] = target: human Caspase 8 (CASP8), CASP8 (gene 841) (UniProt Q14790); assay: NVS_ENZ_hCASP8: NovaScreen (NVS) Enzymatic Assay for human Caspase 8 (CASP8) (AID 2283146)
In short: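 E. coli-expressed enzyme was used in a cell-free fluorogenic substrate assay read 1 h after dosing. Loss of signal was scored relative to DMSO, and the primary screen was run in duplicate at 25 uM.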

[13] = target: human Caspase 5 (CASP5), CASP5 (gene 838) (UniProt P51878); assay: NVS_ENZ_hCASP5: NovaScreen (NVS) Enzymatic Assay for human Caspase 5 (CASP5) (AID 2283137)
In short: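 E. coli-derived enzyme, cell-free, 2 h incubation, fluorescence intensity. 25 uM duplicate single-point; hits → concentration series to 50 uM. DMSO baseline, positive/negative controls on every plate.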

Caspase-3 (Homo sapiens) = Caspase-3 (Homo sapiens) (UniProt P42574); assay: NVS_ENZ_hCASP3: NovaScreen (NVS) Enzymatic Assay for human Caspase 3 (CASP3) (AID 2283139)
Sequence of Caspase-3 (Homo sapiens) (P42574 whole entry, looked up): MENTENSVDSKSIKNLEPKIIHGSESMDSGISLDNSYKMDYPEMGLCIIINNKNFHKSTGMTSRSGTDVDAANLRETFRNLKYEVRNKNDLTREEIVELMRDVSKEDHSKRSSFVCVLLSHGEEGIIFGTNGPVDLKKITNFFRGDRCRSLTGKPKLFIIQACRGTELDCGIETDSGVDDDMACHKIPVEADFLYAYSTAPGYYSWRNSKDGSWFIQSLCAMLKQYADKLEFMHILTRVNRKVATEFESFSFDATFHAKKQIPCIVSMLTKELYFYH
In short: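 Recombinant human caspase-3 from E. coli with a fluorogenic substrate, read by fluorescence 1 h after dosing. Primary screen in duplicate at 25 uM. Actives (for example ≥30% inhibition) rerun as concentration-response up to 50 uM.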

**Q.** What does the source list for `Cc1ccc(-c2c(Cl)nc(C#N)n2S(=O)(=O)N(C)C)cc1`?
**A.** outcome [1]: inactive; outcome [2]: inactive; AC50 [3]: 23.5 µM (active); AC50 [4]: 6.49 µM (active); outcome [5]: inactive; outcome [6]: inactive

**Q.** With `COC(=O)C(C)Oc1ccc(Oc2ccc(Cl)cc2Cl)cc1` (centres undefined) as the compound, how does the AC50 [2] read?
**A.** 5.69 µM (active) and 16.3 µM (active) and 5.37 µM (active)

**Q.** What about the outcome [7] of the same compound?
**A.** inactive

**Q.** For `CCCN(CCC)c1c([N+](=O)[O-])cc(S(N)(=O)=O)cc1[N+](=O)[O-]`, which outcome [8] is on record?
**A.** inactive

**Q.** What about the outcome [1] of the same compound?
**A.** inactive

**Q.** And the outcome [3]?
**A.** inactive

**Q.** What about the outcome (CDK2 (gene 1017)) of the same compound?
**A.** inactive

**Q.** What about the outcome [5] of the same compound?
**A.** inactive

**Q.** And the outcome [6]?
**A.** inactive

**Q.** How did the outcome [5] turn out when `CCNc1nc(Cl)nc(NCC)n1` was run?
**A.** inactive

**Q.** `CCc1nn(C)c(C(=O)NCc2ccc(C(C)(C)C)cc2)c1Cl` was tested. Which outcome [9] did it give?
**A.** inactive

**Q.** Which results are given for `COC(=O)C=C(C)OP(=O)(OC)OC`?
**A.** AC50 [10]: 6 µM (active); outcome [11]: inactive

**Q.** Which outcome [1] does the source give for `Oc1ccccc1-c1ccccc1` here?
**A.** inactive

**Q.** What about the outcome [3] of the same compound?
**A.** inactive

**Q.** And the outcome [11]?
**A.** inactive

**Q.** `CCOC(=O)C(Cl)Cc1cc(-n2nc(C)n(C(F)F)c2=O)c(F)cc1Cl` (centres undefined) was tested. Which outcome [9] did it give?
**A.** inactive

**Q.** For `CN(C)C(=S)SSC(=S)N(C)C`, which AC50 [10] is on record?
**A.** 10.6 µM (active)

**Q.** With `N#Cc1cc(Br)c(O)c(Br)c1` as the compound, how does the outcome [1] read?
**A.** inactive

**Q.** What about the outcome [3] of the same compound?
**A.** inactive

**Q.** And the outcome [12]?
**A.** inactive

**Q.** And the AC50 [4]?
**A.** 13 µM (active)

**Q.** What about the outcome [7] of the same compound?
**A.** inactive

**Q.** What about the outcome [6] of the same compound?
**A.** inactive

**Q.** With `CC1COC(Cn2cncn2)(c2ccc(Oc3ccc(Cl)cc3)cc2Cl)O1` (centres undefined) as the compound, how does the outcome [1] read?
**A.** inactive

**Q.** What about the outcome [9] of the same compound?
**A.** inactive

**Q.** What about the outcome [7] of the same compound?
**A.** inactive

**Q.** With `COc1ccc(C(c2ccc(OC)cc2)C(Cl)(Cl)Cl)cc1` as the compound, how does the AC50 [13] read?
**A.** 25 µM (active)

**Q.** What about the AC50 [2] of the same compound?
**A.** 33.9 µM (active)

**Q.** And the outcome [7]?
**A.** inactive

**Q.** For `Fc1ccc(Oc2ccnc3cc(Cl)cc(Cl)c23)cc1`, which outcome [3] is on record?
**A.** inactive

**Q.** And the outcome [12]?
**A.** inactive

**Q.** For `COC(=O)N(OC)c1ccccc1COc1ccn(-c2ccc(Cl)cc2)n1`, which AC50 [2] is on record?
**A.** 11.6 µM (active)

**Q.** With `CCCCOC(=O)c1ccccc1C(=O)OCCCC` as the compound, how does the outcome [1] read?
**A.** inactive

**Q.** What about the outcome [2] of the same compound?
**A.** inactive

**Q.** What about the outcome [7] of the same compound?
**A.** inactive

**Q.** How did the outcome [1] turn out when `CON(C)C(=O)Nc1ccc(Cl)c(Cl)c1` was run?
**A.** inactive

**Q.** What about the outcome [4] of the same compound?
**A.** inactive

**Q.** With `CCCCC(CC)COC(=O)c1ccccc1C(=O)OCC(CC)CCCC` (centres undefined) as the compound, how does the outcome [5] read?
**A.** inactive

**Q.** `COc1nc(C)nc(NC(=O)NS(=O)(=O)c2ccccc2Cl)n1` was tested. Which outcome (CDK2 (gene 1017)) did it give?
**A.** inactive

**Q.** For `C#CCOS(=O)OC1CCCCC1Oc1ccc(C(C)(C)C)cc1` (centres undefined), which outcome (Caspase-3 (Homo sapiens)) is on record?
**A.** inactive

**Q.** And the AC50 [2]?
**A.** 14.8 µM (active)

**Q.** Which outcome (Caspase-3 (Homo sapiens)) does the source give for `CC(Oc1ccc(Cl)cc1Cl)C(=O)O` (centres undefined) here?
**A.** inactive

**Q.** How did the outcome [8] turn out when `C=CCC1=C(C)[C@@H](OC(=O)[C@@H]2[C@@H](C=C(C)C)C2(C)C)CC1=O` was run?
**A.** inactive
